Data on four molecules can be found in PubChem BioAssay.

SMILES strings stand for the structures. Values joined by “and” are separate entries in the source; they are usually repeats but may differ in a detail not shown here. Equal entries are not always repeated. Inconclusive results are not listed. For some assays here: Measured potencies and affinities stand elsewhere. Active and inactive are the calls of the source. Unless noted, the rule behind the calls is not given here.

Test [1] in a line: blockers of polyQ-driven CASP3 activation – cell-based (AID 1583). The note with it: polyglutamine-induced caspase-3 activation, cell assay; stronger effect = higher value;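 tested at 10 µM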.
A short description of test [2]: yeast 75Q aggregation reduction – 75Q-TubU reporter (AID 1593). The note with it: Yeast 75Q polyglutamine aggregation reporter.
The nature of test [3]: restoration of touch response, mutant HTT neurons – whole organism, C. elegans mechanosensory neurons, N-terminal huntingtin (AID 1599). The note with it: C. elegans polyQ-huntingtin mechanosensory neurons, stronger effect = higher value.
A short description of test [4]: blockers of cytochrome c efflux from mitochondria – biochemical, purified mitochondria (AID 1603).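 Note: mouse liver mitochondria challenged with calcium chloride; signal normalized to the plate average as 100%.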 The following applies: stronger effect = lower value.
A short description of test [5]: polyglutamine aggregate formation blockers (AID 1604). The following applies: polyglutamine-induced protein aggregation inhibition assay; stronger effect = higher value; tested at 2.5 µM.
A short description of test [6]: glutamate transport activators, MN-1 cells, MN-1 cell line (AID 1612).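 Note: tested at 1 µM final; 0% = mean of DMSO vehicle wells on each plate; positive means more glutamate uptake than control and negative means less.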 The note with it: MN-1 motor neuron cells, stronger effect = higher value.
Test [7] can be described thus: GFP-Q80 aggregate reduction, neuronal-like cells, cell-based, NGF-treated PC12, GFPQ80 (AID 1614).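 Note: lower means fewer inclusions and 0 means no inclusions at all.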 The following applies: PC12 NGF-treated GFP-polyQ80 inclusion reduction.
A short description of test [8]: 75Q-TubH aggregate inhibition, S. cerevisiae, yeast (AID 1616). The following applies: S. cerevisiae 75Q-TubH polyglutamine aggregation suppression; stronger effect = higher value.
Test [9] in a line: P. berghei load reduction in hepatocytes – cell-based, HepG2, luciferase luminescence, HepG2 viability, primary screen (AID 624349; in the data active = parasite load remaining mostly below about 12%, no sharp cut-off; inactive = mostly above about 10%;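 note: 100% = mean of DMSO negative control wells on the same plate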). The note with it: P. berghei liver stage in HepG2, luciferase luminescence, concentration not given here; parasite load remaining: stronger effect = lower value; viability: measured here: HepG2 viability without parasites.
Test [10] can be described thus: signal quenchers or enhancers, Cy5 substrate/SSB – biochemical, NIH Clinical Collection, E. coli SSB, artefact control for HCV NS3 helicase inhibitor project (AID 743268). The following applies: Cy5-oligo bound E. coli SSB, fluorescence interference.
Test [11] relates to Hepatitis C virus NS3 helicase. Kind of test: blockers of NS3h binding to DNA – biochemical, fluorescence polarization, NIH Clinical Collection, primary screen (AID 743270). The following applies: NS3 helicase binding to Cy5-dT15 DNA, stronger effect = higher value, concentration not given here. In general terms: Fluorescence polarisation rises when a labelled molecule tumbles more slowly, as on binding a larger partner.

For test [12], the target named is Single-stranded DNA-binding protein (Escherichia coli (strain K12)) (UniProt P0AGE0). Kind of test: SSB-ssDNA binding inhibitors – biochemical, fluorescence polarization, NIH Clinical Collection, counter-screen for HCV NS3 helicase inhibitor project (AID 743271; in the data active = inhibition above about 28%). The following applies: E. coli SSB-DNA binding, stronger effect = higher value, concentration not given here.
A short description of test [13]: compounds distorting NS3 helicase fluorescence signal – biochemical, NIH Clinical Collection, artefact control for HCV NS3 helicase inhibitor project (AID 743272).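 Note: HCV NS3 helicase with a Cy5 labelled single stranded DNA probe.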 The note with it: fluorescence interference counterscreen, HCV NS3 helicase assay; stronger effect = lower value. Background: The purpose of a counterscreen is to sort out artefacts and off-target activity.
In test [14] the test system is Neuropilin-2 / VEGF-C interaction (human). Kind of test: small molecules blocking Neuropilin-2/VEGF-C interaction – biochemical, microplate binding format, z-score (AID 743281). The following applies: microplate NRP2/VEGF-C binding assay; stronger effect = lower value.
The target of test [15] is 6-phosphogluconate dehydrogenase, decarboxylating (Homo sapiens) (UniProt P52209). Kind of test: inhibition of human phosphogluconate dehydrogenase – biochemical, recombinant enzyme, NADPH absorbance, primary screen (AID 1159550;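 active = at least 20% inhibition of 6-phosphogluconate dehydrogenase activity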). The following applies: recombinant 6PGD, NADPH absorbance 341 nm; at 10 µM; stronger effect = higher value.
Test [16] can be described thus: modulation of C. elegans fzo-1 (AID 1259413).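 Note: fzo-1 mutant C. elegans worms in liquid wells.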 The following applies: C. elegans fzo-1 modulator screen, mean read-out; stronger effect = higher value.
Test [17] concerns Aerobactin synthetase IucA (Klebsiella pneumoniae hvKP1). Kind of test: IucA enzyme inhibition, primary screen, biochemical, Spectrum library (AID 1346200).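 Note: 100% = wells without compound and 0% = wells lacking enzyme.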 The note with it: malachite green pyrophosphate, A620, at 8 µM, stronger effect = lower value.
Test [18] in a line: viability loss with induced miR-34 in A549 – imaging, A549 dox-inducible miR-34, nuclei and caspase counts, primary screen (AID 1347080;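 active = compounds whose cell count with miR-34 switched on is under 0.7 times the count with it off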). The following applies: A549 miR-34 inducible, Hoechst nuclei count, 48 h.
A short description of test [19]: galactose survival enhancers in mitochondrial complex I cybrids – cell-based, galactose medium, ATP luminescence, primary screen (AID 1645843;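 active = z-score of at least 1.8 in each of two replicates, scored against plate mean and spread of sample wells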;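 note: positive z means more ATP and so rescue of galactose-driven cybrid death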). The note with it: complex I mutant cybrid cells, 72 h, stronger effect = higher value.
Another test deals with F380Y. Kind of test: BK channel mutant inhibitors and activators – cell-based, U2OS BacMam, thallium flux, beta subunits, selectivity assay, profiling panel (AID 1259406;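 active = thallium flux through the channel raised or lowered by more than 3 SD from vehicle-only wells, actives on both sides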;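 note: initial slope of Thallos dye fluorescence rise after thallium is added; log ratio against the mean of 0.3% DMSO vehicle wells on the same plate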). The following applies: U2OS BacMam BK variants, at 30 µM.
A further test deals with F380Y/beta2Delta. The test is described as above. The following applies: U2OS BacMam BK variants, at 30 µM.
The target of test [20] is Calcium-activated potassium channel subunit alpha-1 (Homo sapiens) + Leucine-rich repeat-containing protein 26 (Homo sapiens) (UniProt Q12791+Q2I0M4). The test is described as above. The note with it: U2OS BacMam BK variants, F380Y/Slo1WT/gamma1, at 30 µM.
The subject of another test is R275C. The description is as above. The following applies: U2OS BacMam BK variants, at 30 µM.
A further test has as its system R275C/beta1. The description is as above. The note with it: U2OS BacMam BK variants, at 30 µM.
The subject of another test is R275C/beta2Delta. The description is as above. The following applies: U2OS BacMam BK variants, at 30 µM.
The target in test [21] is ATP-dependent translocase ABCB1 (Homo sapiens) (UniProt P08183). Kind of test: P-glycoprotein substrate transport blockade – cell-based (AID 377; in the data active = fluorescence slope change above about 50%). The note with it: MDR1-expressing cells, fluorescent substrate accumulation slope; stronger effect = higher value; concentration not given here.
A short description of test [22]: rescue of PC12 cells from polyQ htt toxicity – LDH release (AID 1610). The following applies: PC12 mutant huntingtin toxicity, final LDH at 4 uM, stronger effect = lower value. For orientation: Release of lactate dehydrogenase indicates damage to the cell membrane.
Test [23] in a line: compounds altering circadian rhythm period length – cell-based, LOPAC library, luminescence reporter (AID 2774).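 Note: values are relative to mean of DMSO wells on each plate.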 The following applies: circadian reporter cells, at 7 µM, actives lie on both sides.
Test [24] is described as follows: compounds altering viability of human ES cells (AID 493140).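 Note: cells exposed to compounds for four days before counting.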 The following applies: human embryonic stem cell survival screen; stronger effect = higher value.
Test [25] has as its system Hepatitis C virus NS3 helicase. Kind of test: blockers of NS3h binding to ssDNA – biochemical, fluorescence polarization, LOPAC1280 library, primary screen (AID 687035; in the data active = inhibition above about 37%). The following applies: Purified HCV NS3 helicase, Cy5-dT15 ssDNA binding fluorescence polarization; stronger effect = higher value; concentration not given here.
Test [26] can be described thus: compounds altering Cy5-DNA-NS3h complex signal – biochemical, LOPAC1280, artefact control for HCV NS3 helicase inhibitor project (AID 687037). The following applies: Cy5-DNA-NS3h complex fluorescence interference counterscreen.
The nature of test [27]: EMT-state selective cytotoxicity in co-culture – imaging, PC-3E GFP, TEM4-18 mCherry, primary screen (AID 1345086;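 active = compounds killing one labelled cell type while sparing the other, by normalised counts and ratio limits, not self-fluorescent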;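 note: cells exposed to compound for 72 h before imaging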;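 for red/green cell ratio (normalised): normalised mesenchymal count divided by normalised epithelial count so high means epithelial killing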). The note with it: PC-3E GFP / TEM4-18 mCherry co-culture, imaging cell counts, at 1 µM.
The subject of test [28] is Aerobactin synthetase IucA (Klebsiella pneumoniae, hypervirulent). Kind of test: biochemical IucA inhibition screen of LOPAC library by absorbance (AID 1346212).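 Note: 100% = no compound wells and 0% = no enzyme wells.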 The following applies: IucA enzyme assay, absorbance (OD) readout; stronger effect = lower value;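 tested at 8 µM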.
The nature of test [29]: chitosan synthesis blockers in C. neoformans – flow cytometry, Cibacron Brilliant Red staining (AID 1347148).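 Note: compound exposure lasted three days at 37 degrees C.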 The note with it: Cryptococcus neoformans chitosan, stronger effect = lower value; at 10 µM unless noted.
Test [30] can be described thus: MELAS cybrid and Rieske KO viability enhancers – cell-based, MELAS cybrids, Rieske KO mouse fibroblasts, CellTiter-Glo, primary screen (AID 1508586).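 Note: z relative to plate mean and SD of compound and empty wells.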 The note with it: low glucose.
For test [31], the target named is NAD(+) hydrolase SARM1 (Homo sapiens) (UniProt Q6SZW1). Kind of test: blocking NAD cleavage by SARM1 SAM-TIR – cell lysate, NAD-Glo luminescence (AID 1508614;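 active = compound whose remaining NAD level is above about 45 nM, limit read from the data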;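 note: higher remaining NAD means stronger inhibition of SARM1 NADase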). The note with it: SAM-TIR HEK293T lysate NADase, at 1 µM, stronger effect = higher value.
Chain of NAD(+) hydrolase SARM1 (Homo sapiens) (Q6SZW1 whole entry, looked up): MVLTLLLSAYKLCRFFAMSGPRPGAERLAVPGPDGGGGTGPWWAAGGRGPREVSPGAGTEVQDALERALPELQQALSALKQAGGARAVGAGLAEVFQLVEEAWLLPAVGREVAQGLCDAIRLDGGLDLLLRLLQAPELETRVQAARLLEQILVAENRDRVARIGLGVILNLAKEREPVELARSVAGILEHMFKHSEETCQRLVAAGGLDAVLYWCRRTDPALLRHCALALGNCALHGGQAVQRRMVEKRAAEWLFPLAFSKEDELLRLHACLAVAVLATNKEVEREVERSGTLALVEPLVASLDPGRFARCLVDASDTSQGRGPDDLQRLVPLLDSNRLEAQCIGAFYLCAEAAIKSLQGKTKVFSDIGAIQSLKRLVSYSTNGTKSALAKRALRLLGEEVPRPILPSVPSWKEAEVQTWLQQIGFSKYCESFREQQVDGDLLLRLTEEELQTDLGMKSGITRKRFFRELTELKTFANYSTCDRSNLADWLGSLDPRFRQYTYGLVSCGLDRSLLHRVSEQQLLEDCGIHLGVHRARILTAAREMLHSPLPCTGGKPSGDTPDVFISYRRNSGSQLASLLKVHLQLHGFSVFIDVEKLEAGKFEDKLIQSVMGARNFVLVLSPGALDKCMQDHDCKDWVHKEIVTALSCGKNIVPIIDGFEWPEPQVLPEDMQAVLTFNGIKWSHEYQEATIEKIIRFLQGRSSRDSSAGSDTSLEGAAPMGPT

Chain of 6-phosphogluconate dehydrogenase, decarboxylating (Homo sapiens) (P52209 whole entry, looked up): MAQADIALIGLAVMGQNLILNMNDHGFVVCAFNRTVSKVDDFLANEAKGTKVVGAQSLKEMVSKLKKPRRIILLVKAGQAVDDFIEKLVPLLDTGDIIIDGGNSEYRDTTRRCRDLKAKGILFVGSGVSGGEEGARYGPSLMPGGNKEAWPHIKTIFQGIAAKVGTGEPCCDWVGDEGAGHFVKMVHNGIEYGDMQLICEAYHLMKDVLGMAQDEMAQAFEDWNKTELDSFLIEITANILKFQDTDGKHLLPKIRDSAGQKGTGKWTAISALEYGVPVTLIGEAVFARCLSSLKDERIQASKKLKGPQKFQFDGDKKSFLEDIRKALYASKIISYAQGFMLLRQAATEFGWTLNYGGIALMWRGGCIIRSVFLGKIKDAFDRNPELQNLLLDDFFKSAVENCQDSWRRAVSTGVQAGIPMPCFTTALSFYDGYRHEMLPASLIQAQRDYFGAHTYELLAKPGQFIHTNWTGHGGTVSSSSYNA
Chain of ATP-dependent translocase ABCB1 (Homo sapiens) (P08183 whole entry, looked up): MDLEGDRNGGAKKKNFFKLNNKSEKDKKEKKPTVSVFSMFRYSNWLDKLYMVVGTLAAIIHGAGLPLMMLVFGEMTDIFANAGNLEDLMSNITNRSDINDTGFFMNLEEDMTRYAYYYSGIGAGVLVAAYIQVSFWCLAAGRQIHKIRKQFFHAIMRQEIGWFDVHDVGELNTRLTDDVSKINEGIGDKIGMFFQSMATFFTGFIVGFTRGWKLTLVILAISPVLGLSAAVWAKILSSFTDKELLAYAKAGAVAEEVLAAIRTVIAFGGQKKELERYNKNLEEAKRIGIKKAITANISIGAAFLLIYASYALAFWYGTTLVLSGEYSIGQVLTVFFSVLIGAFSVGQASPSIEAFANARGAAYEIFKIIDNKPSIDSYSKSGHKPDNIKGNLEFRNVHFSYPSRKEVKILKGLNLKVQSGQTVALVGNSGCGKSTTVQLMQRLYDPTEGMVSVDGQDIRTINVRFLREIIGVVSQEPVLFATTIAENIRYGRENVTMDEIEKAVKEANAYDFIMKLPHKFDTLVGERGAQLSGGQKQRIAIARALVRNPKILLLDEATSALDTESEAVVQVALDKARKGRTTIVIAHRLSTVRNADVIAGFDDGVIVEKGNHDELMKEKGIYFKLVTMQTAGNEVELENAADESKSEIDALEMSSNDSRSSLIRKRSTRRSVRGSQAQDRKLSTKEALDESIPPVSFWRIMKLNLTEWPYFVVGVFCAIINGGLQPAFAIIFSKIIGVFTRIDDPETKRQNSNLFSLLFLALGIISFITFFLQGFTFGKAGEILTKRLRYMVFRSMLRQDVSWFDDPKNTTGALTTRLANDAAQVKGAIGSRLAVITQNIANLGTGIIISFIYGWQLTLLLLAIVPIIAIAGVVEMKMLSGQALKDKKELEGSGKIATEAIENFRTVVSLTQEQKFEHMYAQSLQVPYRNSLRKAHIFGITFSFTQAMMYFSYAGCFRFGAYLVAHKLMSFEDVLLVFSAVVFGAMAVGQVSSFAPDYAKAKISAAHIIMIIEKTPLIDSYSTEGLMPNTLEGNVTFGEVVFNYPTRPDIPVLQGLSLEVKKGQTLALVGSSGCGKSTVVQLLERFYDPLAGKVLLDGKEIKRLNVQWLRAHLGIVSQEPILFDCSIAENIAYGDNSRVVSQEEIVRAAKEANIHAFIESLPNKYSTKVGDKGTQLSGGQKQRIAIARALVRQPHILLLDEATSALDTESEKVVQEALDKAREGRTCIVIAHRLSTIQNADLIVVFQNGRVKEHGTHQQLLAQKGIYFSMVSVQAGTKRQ
Chain of Calcium-activated potassium channel subunit alpha-1 (Homo sapiens) + Leucine-rich repeat-containing protein 26 (Homo sapiens) (Q2I0M4 whole entry, looked up, one chain of several): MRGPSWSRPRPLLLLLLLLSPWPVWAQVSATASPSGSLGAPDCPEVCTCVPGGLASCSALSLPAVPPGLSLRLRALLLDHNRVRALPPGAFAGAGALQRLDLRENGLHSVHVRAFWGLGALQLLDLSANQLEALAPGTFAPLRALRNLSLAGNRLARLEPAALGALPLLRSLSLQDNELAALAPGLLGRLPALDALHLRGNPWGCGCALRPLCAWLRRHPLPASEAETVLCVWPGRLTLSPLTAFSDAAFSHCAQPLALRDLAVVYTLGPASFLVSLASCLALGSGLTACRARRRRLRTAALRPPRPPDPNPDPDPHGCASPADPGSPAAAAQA

In general, inhibition refers to the drop in the measured response relative to a control, in per cent. What is called viability is the share of living cells, or the viability signal relative to a control. Turning to `FC(F)(F)c1cccc(N2CCNCC2)c1`, the inhibition in [1] was 28.1%; in [11], -2.77% (inactive); in test [12], -3.95% (inactive); in test [15] it was 7.13% (inactive). This molecule also showed a score in test [2] of 1.15. For the same molecule, in [3], the rescue above control came to 0. The cytochrome c release ratio in test [4] is 0.84. This molecule displayed an inhibition of aggregation in test [5] of 50%. This molecule also yielded a glutamate uptake change in test [6] of 0.29%. In [7], the inclusion score worked out at 2. Also, the aggregation suppression score in [8] is 1.16. For the same molecule, the parasite load remaining in test [9] is 134% (inactive). Moreover, in test [9], the viability is 71.2%. In addition, the fluorescence ratio is 1.01 (inactive) in test [10] and 0.93 (inactive) in test [13]. The z-score in test [14] is -0.497 (inactive); in [19] it was 0.73 (inactive). Moreover, in test [16], the mean signal was 282 (inactive). Besides, the activity remaining in test [17] is 116% (inactive). Also, the fold change is 0.923 (inactive) in [18] (stronger effect = lower value) and 1.38 in test [18] (measured here: relative caspase fold change +Dox/-Dox). For the same molecule, the cell count in [18] (measured here: total cells with miR-34 induction, stronger effect = lower value) stood at 9590; in test [18] (measured here: total cells without miR-34 induction) it was 10400. For the same molecule, the log fold change Tl+ flux in the test on F380Y is -0.0132 (inactive); in the test on F380Y/beta2Delta, 0.0279 (inactive); in test [20], -0.00699 (inactive); with R275C, 0.0139 (inactive); with R275C/beta1 it was 0.0717 (inactive); in the test on R275C/beta2Delta it was 0.00655 (inactive).

As for `CCC(=O)Nc1ccc(Cl)c(Cl)c1`, the inhibition in test [15] is -20.3% (inactive).

`OC1C[C@H]2CCC[C@@H](C1)N2Cc1ccccc1` (some centres not stated): the inhibition in test [15] is 1.32% (inactive).

Broadly, the remaining activity is the signal under treatment as a percentage of the control signal. For `O=c1c2ccccc2[se]n1-c1ccccc1`, the fluorescence slope change in [21] is -12.9% (inactive). For the same molecule, the inhibition in [1] was 12.1%; in test [25], -2% (inactive); in [11], 99.3% (active); in test [12] it was -0.39% (inactive); in test [15] it was 51.1% (active). For the same molecule, the score in [2] was determined as 0.32. In [4], the cytochrome c release ratio amounted to 1.88. Moreover, the inhibition of aggregation in test [5] is 72.2%. The molecule further returned a normalised LDH release in test [22] of 0.64. The glutamate uptake change in test [6] stood at 26.2%. In [8], this molecule showed an aggregation suppression score of 0.00636. Also, the period change in test [23] was -0.02 h (inactive). Also, in [24], the survival was 0.417 (inactive). In test [9], the parasite load remaining was 54.1% (inactive) and 46.2% (inactive). Also, the viability in test [9] was 93.6% and 69.7%. Moreover, in test [26], the fluorescence ratio (interference) was 1 (inactive). Besides, the results for the fluorescence ratio in test [10] and in test [13] were 1 (inactive) and 1.05 (inactive), respectively. The z-score was 0.167 (inactive) in [14]; -1.8 in test [30] (MELAS cybrid survival, CellTiter-Glo 48 h, stronger effect = higher value); 2.16 in test [30] (Rieske KO mouse fibroblast survival, CellTiter-Glo 72 h); -1.44 (inactive) in [19]. The mean signal in test [16] was 217 (inactive). For the same molecule, the red/green cell ratio (normalised) in test [27] (actives lie on both sides) was 0.87 (inactive). Besides, the normalised cell number in [27] (measured here: epithelial PC-3E GFP cell survival) is 1.06; in test [27] (measured here: mesenchymal TEM4-18 mCherry cell survival) it was 0.92. Further, the activity remaining in test [17] was -2.27% (active). In test [28], the remaining activity is -5.47% (active). In addition, the fold fluorescence in test [29] was 9.59 [at 182.4 µM] (inactive). Besides, the remaining NAD in [31] was 10 nM (inactive).
